Screen size: about 48,000 compounds; about 13,000 (27%) showed an effect of 50% or more. Some of the results follow.
Test system: Wolbachia pipientis
Assay: Anti-Wolbachia Cell-Based Screen
Assay type: functional
Set-up: scale not given: in the data most compounds retested in dose-response had high values
Settings: 5 µM

Point of comparison: `O=C(c1ccsc1)N1CCc2c(nc(-c3ccncc3)[nH]c2=O)C1`, “Percent Effect” value -0.2016%. Against it:
- CN(C)CCN(Cc1cccc(C(F)(F)F)c1)C(=O)c1cc[nH]n1 — higher, 1.923%
- Cc1c[nH]c(CN2CCN(C)C3(CCC(=O)N(CC4CC4)CC3)C2)n1 (stereo not drawn) — lower, -1.954%
- Cc1cccc(N2CCc3ncc(CNc4ccccn4)n3CC2)n1.O=C(O)C(F)(F)F.O=C(O)C(F)(F)F — higher, 88.27%
- CS(=O)(=O)NCc1cnc2n1CCN(Cc1ccsc1)CC2.O=C(O)C(F)(F)F — lower, -2.337%
- CN(Cc1ccco1)Cc1cnc2n1CCN(c1ccccn1)CC2.O=C(O)C(F)(F)F.O=C(O)C(F)(F)F — higher, 10.62%
- CCS(=O)(=O)N1CCC2(CN(c3cccc(C)n3)C2)C1.O=C(O)C(F)(F)F — higher, 1.878%
- Cc1cccc(N2CCc3ncc(CNS(C)(=O)=O)n3CC2)n1.O=C(O)C(F)(F)F — higher, 88.7%
- CN1CCc2ncc(CNc3cc(N(C)C)ncn3)n2CC1.O=C(O)C(F)(F)F — lower, -9.651%
- Cc1cc(C)c(C(=O)N2CCc3c(ncn3CCc3ccccc3)C2)[nH]1 — lower, -5.733%
- CCCNC(=O)N1CCCC2(CCC(=O)N(CCc3c[nH]cn3)C2)C1 (stereo not drawn) — higher, 12.8%
- CC(C)NC(=O)N1CCN(CCn2cccn2)c2ncccc2C1.O=C(O)C(F)(F)F — higher, 105%
- Cc1ccc2c(n1)N(CCn1cccn1)CCN(C(=O)NC1CC1)C2.O=C(O)C(F)(F)F — higher, 12.45%
- CN1CCN(C(=O)Cc2ccc(F)cc2)Cc2cccnc21.O=C(O)C(F)(F)F — lower, -3.35%
- Cc1ccc2c(n1)N(C)CCN(C(=O)NC(C)C)C2.O=C(O)C(F)(F)F — lower, -4.064%
- Cc1ccc2c(n1)N(CCn1cccn1)CCN(C(=O)NC(C)C)C2 — higher, 112.2%
- CCC(=O)N1CCN(CCn2cccn2)c2ncccc2C1.O=C(O)C(F)(F)F — higher, 88.49%
- CC(C)NC(=O)N1CCN(CC2CC2)c2ncccc2C1.O=C(O)C(F)(F)F — lower, -7.83%
- CN1CCN(C(=O)NC2CC2)Cc2cccnc21.O=C(O)C(F)(F)F — lower, -1.72%
- CC(=O)NCC(=O)N1CCN(CCN(C)C)c2ncccc2C1.O=C(O)C(F)(F)F.O=C(O)C(F)(F)F — lower, -13.2%
- CN1CCC(N(Cc2ccco2)S(=O)(=O)c2cc(Br)ccc2Br)CC1 — higher, 17.1%
- CSc1ccc(CN(C(=O)c2cc(=O)[nH]c(=O)[nH]2)C2CC2)cc1 — higher, 1.499%
- CN(C)C(C(=O)NCCS(=O)(=O)N(C)C)c1cccc(F)c1 (stereo not drawn) — lower, -10.76%
- Cc1ccccc1-c1cc(NC(=O)NC2CC2)n(CCO)n1 — lower, -65.06%
- Cc1nn(C)cc1-c1cc(-c2cn(C)nc2C)n(CC(=O)NC2CC2)n1 — higher, 89.98%
- Cn1cc(CN2CCC(CCC(=O)NC3CC3)CC2)cn1 — lower, -12.61%
- CN(Cc1cnn(C)c1)C(=O)NC1CCC(O)CC1 (stereo not drawn) — higher, 16.63%
- Cc1nn2c(NCC(=O)NC3CC3)cc(-c3ccccc3)nc2c1C — higher, 7.066%
- Cn1cc(-c2cc(-c3cnn(C)c3)n(CC(=O)NC3CC3)n2)cn1 — higher, 98.73%
- Cc1c(-c2cc(-c3cnn(C)c3C)n(CC(=O)NC3CC3)n2)cnn1C — higher, 78.99%
- Cc1ccccc1-c1cc(NC(=O)NC2CCC(O)CC2)n(CCO)n1 (stereo not drawn) — lower, -35.4%
- Cc1cn(CC(=O)NC2CCC(C(=O)O)CC2)c2ccccc12 (stereo not drawn) — lower, -7.822%
- O=C(c1cnc(Nc2ccccc2)nc1)N1CCCC2(CCNC2)C1 (stereo not drawn) — lower, -3.033%
- CCN(C(=O)CN(CC(N)=O)C(C)C)C1=CCCC1 — higher, 4.298%
- CCOc1cc(F)ccc1NS(=O)(=O)c1cc(C)c(C(=O)O)s1 — higher, 9.69%
- Cc1ccc(CN2C[C@H]3CN(CC4CCN(C)CC4)C(=O)[C@H]3C2)s1 — lower, -10.19%
- O=C(c1ccccn1)N1CCc2c(nc(N3CCCC3)[nH]c2=O)C1 — lower, -8.561%
- O=C(c1cc[nH]n1)N1CCc2c(nc(N3CCCCC3)[nH]c2=O)C1 — higher, 120.1%
- O=C(c1cccs1)N1CCc2c(nc(N3CCCC3)[nH]c2=O)C1 — higher, 120%
- O=C(c1ncccc1O)N1CCc2c(nc(-c3ccncc3)[nH]c2=O)C1 — lower, -0.3257%
- O=C(c1ccc(=O)[nH]c1)N1CCc2c(nc(-c3cccnc3)[nH]c2=O)C1 — higher, 3.404%
- Nc1nc2c(c(N3CCN(C(=O)c4cccs4)CC3)n1)CCCC2 — higher, 3.246%
- O=C(c1cccnc1)N1CCc2c(nc(N3CCCC3)[nH]c2=O)C1 — higher, 113.8%
- Cc1nc(C(=O)N2CCc3c(nc(-c4ccncc4)[nH]c3=O)C2)cs1 — lower, -11.53%
- Cc1nc2sccn2c1C(=O)N1CCc2c(nc(N(C)C)[nH]c2=O)C1 — higher, 14.79%
- Cc1nc2sccn2c1C(=O)N1CCc2c(nc(N)[nH]c2=O)C1 — lower, -0.7078%
- O=C(c1cccs1)N1CCc2c(nc(N3CCCCC3)[nH]c2=O)C1 — higher, 121.5%
- O=C(Nc1cncc(Br)c1O)c1ccon1 — lower, -9.076%
- Cc1csc(CCNC(=O)c2cc3c(nc2O)CCC(C)C3)n1 (stereo not drawn) — lower, -7.199%
- CC(C)(C)n1cc(C#N)cc1NC(=O)CCS(=O)(=O)C1CCCC1 — lower, -10.01%
- COCC(C)(CCO)NC(=O)Nc1cccc(Br)c1C (stereo not drawn) — higher, 7.029%
- NC(=O)CN1CCN(c2ccnc3c(F)ccc(F)c23)CC1 — higher, 3.08%
- NC(=O)c1cccc2nc([C@H]3CCN(Cc4ccccn4)C3)[nH]c12 — lower, -3.203%
- COc1ccc(C)cc1CNC(=O)C1=NN(c2ccccc2)C(=O)CN1 — higher, 14.16%
- Cc1nc(CN2CCN(c3nc4c(s3)c(C)nn4C)CC2)cs1 — higher, 119.2%
- Cc1nn(C)c2nc(N3CCN(Cc4nccn4C)CC3)sc12 — higher, 103.8%
- Cc1nc(CNc2nc3c(s2)c(C)nn3C)cs1 — lower, -20.12%
- Cc1nc(CN2CCN(c3ccc(SC(C)C)nn3)CC2)cs1 — higher, 68.89%
- COC(=O)c1ccc(N2CCN(Cc3csc(C)n3)CC2)nn1 — lower, -1.977%
- Cc1cc(N2CCN(Cc3nccn3C)CC2)cc(C)n1 — lower, -5.748%
- Cc1nn(C)c2nc(N3CCC(C(O)c4nccn4C)CC3)sc12 (stereo not drawn) — lower, -3.971%
- CCc1nc(CNc2nc3c(s2)c(C)nn3C)cs1 — lower, -39.2%
- CC(C)Sc1ccc(N2CCN(Cc3ccccn3)CC2)nn1 — higher, 14.48%

Source: ChEMBL document CHEMBL3988442, “University of Dundee, Small-Polar-MMV Screening Library” (2021)
